Screening data (PubChem BioAssay)
esBAF inh: inhibitors of esBAF chromatin remodeling in mouse ES cells; Bmi1-luciferase knock-in reporter, 24 h; 100% = twice the neutral-well signal; reporter increase, % at 12.5 µM; 350,000 compounds, 2% hits; in the data active = activation above about 40%;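 also: 0% = median of the plate's neutral control wells and 100% = double that signal; a rise in the Bmi1 reporter signal indicates esBAF inhibition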
MITF TRPM1 HTS: activators of MITF-driven TRPM1 promoter activity in SK-MEL-5 cells | SK-MEL-5 TRPM1-promoter luciferase, 24 h; % of positive control, neutral wells = 0 | activation, % at 12.5 µM | 300,000 compounds, 0.75% hits | AID 588334;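 active = mean activation of at least 80% with every replicate also reaching 80%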;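 also: 0% = neutral control wells and 100% = parthenolide positive control wells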
Wnt act: Wnt/beta-catenin pathway activation; Wnt/beta-catenin reporter cell assay, activator, plate reader; activation, % at 9.35 µM; 300,000 compounds, 1.2% hits; AID 743398; in the data active = activation above about 30%, passing the limit was not always enough;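 also: 0% = neutral control wells and 100% = positive control wells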
HSF1 inh: HSF1 inhibition; NIH3T3-HGL HSE-luciferase, MG132-induced, luminescence 8 h; stronger effect = lower value; activity change, negative = inhibition, % at 7.5 µM (by protocol); 300,000 compounds, 0.77% hits;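 active = more than half of replicate wells show activity change below -50%, luminescence cut by over half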;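 also: luciferase reports HSF-1 transcriptional activity via heat shock element; 0% = median of DMSO wells and -100% = zero luminescence signal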
HSF1 activator: increases HSF-1 driven luciferase reporter signal | NIH3T3-HGL HSF-1 luciferase reporter, MG132, 8 h; 100% = twice DMSO control signal | activation, % at 9 µM | 300,000 compounds, 1.7% hits | AID 504408;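 active = mean replicate activation of at least 50% with a set share of replicates each reaching 50%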;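 also: 0% = median of the neutral control wells and 100% = twice that signal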
Active calls of the source: *. This is a sample that favours compounds with a hit; in the whole collection about 3.8% have one here.

What do the screens show for `COCC(=O)N(C)C[C@H]1Oc2ncc(C#Cc3ccc(OC)cc3)cc2C(=O)N([C@H](C)CO)C[C@H]1C`?
esBAF inh: 1

Results for Cc1ccc(-c2n[nH]c(Cc3ccccc3)n2)cc1 ?
esBAF inh: 54*; MITF TRPM1 HTS: inconclusive; Wnt act: 0; HSF1 inh: 27; HSF1 activator: 33

What do the screens show for `COc1cc2c(cc1OC)C(C)N(S(=O)(=O)c1cccs1)CC2` (stereo unspecified)?
esBAF inh: 7; MITF TRPM1 HTS: -8; Wnt act: 2; HSF1 inh: 1; HSF1 activator: 3

Results for O=C(O)C[C@H]1CC[C@H](NC(=O)c2ccncc2)[C@H](CO)O1 ?
esBAF inh: -1

Results for C[C@@H]1CCCCO[C@@H](CN(C)Cc2ccc(C(F)(F)F)cc2)[C@H](C)CN([C@@H](C)CO)C(=O)c2cc(NC(=O)CCCN(C)C)ccc2O1 ?
esBAF inh: -14

How did O=C(C[C@@H]1CC[C@H](NC(=O)c2ccccc2)[C@H](CO)O1)NCCc1ccncc1 do in these assays?
esBAF inh: -2

What do the screens show for `c1ccc(-c2ccc(-c3ccccc3)[nH]2)cc1`?
esBAF inh: 72*; MITF TRPM1 HTS: 46; Wnt act: 0

What do the screens show for `O=C(NC1CCCCC1)c1cc2cc(Br)ccc2o1`?
esBAF inh: 56*; Wnt act: -1; HSF1 inh: 49; HSF1 activator: 68*

How did COC(=O)C(Cc1c[nH]c2ccccc12)NC(=O)CNC(C)=O (stereo unspecified) do in these assays?
esBAF inh: -8; MITF TRPM1 HTS: 6; HSF1 inh: -2; HSF1 activator: -1

How did COc1ccc(/C=C/C(=O)c2cc(F)ccc2OC(=O)c2ccccc2OC)cc1OC do in these assays?
MITF TRPM1 HTS: -50; Wnt act: 0; HSF1 inh: 64; HSF1 activator: 69*

What do the screens show for `COc1cccc(C(=O)Nc2ccc3c(c2)OC[C@@H](C)N(CCc2ccccc2)C[C@@H](C)[C@H](OC)CN(C)C3=O)c1`?
esBAF inh: 64*

What do the screens show for `c1ccc(SCc2nc3ccccc3[nH]2)cc1`?
MITF TRPM1 HTS: 64; HSF1 inh: 19; HSF1 activator: 38

How did COC(=O)c1sc(NC(=O)Cc2cccs2)nc1C do in these assays?
esBAF inh: 42*; MITF TRPM1 HTS: 38; HSF1 inh: 1; HSF1 activator: -1

Results for COc1cc(/C=C2/NC(=O)N(Cc3ccccc3F)C2=O)cc(OC)c1O ?
MITF TRPM1 HTS: -5; Wnt act: 0; HSF1 inh: 13; HSF1 activator: 21

How did COC(=O)C(C)N1C(=O)S/C(=C/c2cc(C)n(-c3ccccn3)c2C)C1=O (stereo unspecified) do in these assays?
esBAF inh: -9; MITF TRPM1 HTS: 20; Wnt act: 57*; HSF1 inh: -26; HSF1 activator: -39

What do the screens show for `COc1cc2c(cc1OC)CN(C(=O)c1ccncc1)CC2`?
esBAF inh: -3; MITF TRPM1 HTS: 6; Wnt act: -2; HSF1 inh: 9; HSF1 activator: 10

How did CCOC(=O)c1cc(OCC)c2c(ccc3ccccc32)n1 do in these assays?
esBAF inh: -10; Wnt act: 111*

Results for Cn1c(=O)c(C(=O)NCC2CCCO2)c(O)c2ccccc21 (stereo unspecified) ?
esBAF inh: inconclusive; MITF TRPM1 HTS: 54; Wnt act: 39*; HSF1 inh: 0; HSF1 activator: 17

How did O=C(Nc1nc2ccsc2c(=O)s1)c1ccc(F)cc1Cl do in these assays?
Wnt act: 52*; HSF1 inh: 19; HSF1 activator: 45

What do the screens show for `O=C(CCc1ccccc1)Nc1ccc(NC(=O)c2ccco2)cc1`?
esBAF inh: 16; MITF TRPM1 HTS: 22; Wnt act: 3; HSF1 inh: 1; HSF1 activator: 1

How did CCCOc1ccc2cc(C(=O)NCc3ccccc3)c(=O)oc2c1 do in these assays?
esBAF inh: -3; Wnt act: 27; HSF1 inh: -61*; HSF1 activator: -68

How did Cc1ccc(NC(=O)c2cnn(-c3ccccc3)c2C)cc1 do in these assays?
esBAF inh: -23; Wnt act: 22; HSF1 inh: 37; HSF1 activator: 72*
